Data published in PubChem BioAssay AID488890 (Southern Research Specialized Biocontainment Screening …, 2010).
Screen size: about 320,000 compounds; about 1,300 (0.41%) were called active. Inconclusive results (about 3%) are left out. How the calls were made is not given here. These entries were drawn from the full list. Results with a measured potency or affinity are listed apart.

Experiment: growth inhibition of non-replicating M. tuberculosis (AID 488890);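 further: plate controls were DMSO cells for no effect and high antibiotic wells for full effect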
Conditions: Mycobacterium tuberculosis non-replicating, at 25 µM, stronger effect = higher value

Row | SMILES | inhibition [%]
1 | O=C1N(Cc2cccnc2)C[C@@H]2C[C@@H](c3cccc(OCc4ccccc4)c3)N3CCC[C@@]123 | 13.3
2 | O=C(C1CCCN(C2CC(=O)N(c3ccc(Cl)cc3)C2=O)C1)N1CCCC1 (centres undefined) | 62.9
3 | COc1cc(/C=N/NC(=O)c2cc(C)oc2C)cc(OC)c1OC | 5.12
4 | Cc1cc(C(=O)OC(C)C(=O)N2CCc3ccccc32)ccc1[N+](=O)[O-] (centres undefined) | -2.01
5 | C=CCc1ccc(OCCCCOc2ccc(C(=O)O)cc2)c(OC)c1 | 65.2
6 | CCOc1ccc(C(=O)OCC(=O)N(Cc2ccccc2)Cc2ccccc2)cc1OC | 6.46
7 | CCN(C(=O)COn1nnc2ccc(S(=O)(=O)N(C)C)cc21)C1CCS(=O)(=O)C1 (centres undefined) | -12
8 | Cc1ccccc1OC1CCN(C(=O)C2CCC(=O)N(C3CCCC3)C2)CC1 (centres undefined) | -4.05
9 | COc1ccnc2c1c(=O)n(Cc1ccc(Cl)cc1Cl)c(=O)n2C | 7.37
10 | COc1ccc(OC)c(S(=O)(=O)NCC(=O)O)c1 | -1.93
11 | C[C@H](CO)N1C[C@H](C)[C@@H](CN(C)S(C)(=O)=O)Oc2ccc(NC(=O)C3CCCCC3)cc2C1=O | -13.1
12 | O=c1cc(-c2ccc(O)cc2)oc2cc(O)cc(O)c12 | 20.1
13 | O=c1cc(-c2ccccc2)oc2cc(O)cc(O)c12 | 9.39
14 | CCOC(=O)c1ccc([N+](=O)[O-])cc1NC(C)=O | -5.06
15 | CCOC(=O)c1ccc(NC(C)=O)c([N+](=O)[O-])c1 | -2.26
16 | Cc1cc(S(=O)(=O)NCCCn2ccnc2)c(C)cc1Cl | 21.8
17 | Cc1ccc(NC(=O)C2C3C=CC4(O3)C2C(=O)N(CCN2CCOCC2)C4C(=O)NC2CCCCC2)cc1C (centres undefined) | 4.86
18 | COc1ccc(Cl)cc1S(=O)(=O)NC(C)C(=O)NCc1cccnc1 (centres undefined) | 0.53
19 | COc1ccc2c(c1O)C(=O)c1ccccc1C2=O | -8.36
20 | CNc1c(C(=O)O)ccc2c1C(=O)c1ccccc1C2=O | -14.2
21 | CCc1ccccc1NS(=O)(=O)c1cc(C)ccc1OC | 16.3
22 | CCOc1ccc2nc(NCCCO)[nH]c2c1 | 2.84
23 | O=C(O)c1cccc(S(=O)(=O)Nc2cc(Cl)ccc2Cl)c1 | 13.1

Row | SMILES | inhibition [%]
24 | COc1ccc(NC(=O)C2CCN(S(=O)(=O)c3ccc(Br)s3)CC2)cc1OC | -2.33
25 | Cc1ccc(C2C(C#N)=C(N)Oc3n[nH]c(C)c32)cc1 (centres undefined) | -4.34
26 | Cc1[nH]nc2c1C(c1ccc(Cl)cc1)C(C#N)=C(N)O2 (centres undefined) | -2.67
27 | Cc1[nH]nc2c1C(c1ccc(-c3ccccc3C#N)o1)C(C#N)=C(N)O2 (centres undefined) | 49.7
28 | CCCc1[nH]nc2c1C(c1cccc(OC(=O)c3ccco3)c1)C(C#N)=C(N)O2 (centres undefined) | 17.8
29 | COc1ccc(Br)cc1CNc1ccc(N2CCOCC2)cc1 | 24
30 | CCCCN(C(=O)C1CC(=O)N(c2ccc3c(c2)OCCO3)C1)c1c(N)n(CCCC)c(=O)[nH]c1=O (centres undefined) | 0.16
31 | Cc1ccccc1NC(=O)c1nn(C)c2c1CS(=O)(=O)c1ccccc1-2 | -16.9
32 | O=C(O)C1CC(O)CN1S(=O)(=O)c1ccc2ccccc2c1 (centres undefined) | 8.45
33 | O=C(Oc1cccnc1)c1ccc(Cl)cc1 | 8.07
34 | O=C(Oc1cccnc1)c1cccc(Cl)c1 | 51.8
35 | CCOC(=O)c1ccc2[nH]c3c(c2c1)CCCC3C(=O)OCC (centres undefined) | 64.3
36 | CCOC(=O)C1CCCc2c1[nH]c1c(C(=O)O)cccc21 (centres undefined) | 67.3
37 | CCOC(=O)c1c(C)nc2ccc(C)cn12 | 37
38 | CCOC(=O)c1c(C)nc2ccccn12 | 6.28
39 | CC1Cc2cc(/C=C3/SC(=S)N(C)C3=O)ccc2O1 (centres undefined) | 5.53
40 | CC1Cc2cc(/C=C3/SC(N4CCC(C(N)=O)CC4)=NC3=O)ccc2O1 (centres undefined) | 21.7
41 | COC(=O)c1ccc(C23CC4(C2)[C@H](CN(C)[C@@H]4c2ccccc2)C3c2ccccc2)cc1 (some centres undefined) | -17.5
42 | Cc1ccc(N2CC(=O)Nc3c(sc4nc(C)cc(C)c34)C2=O)cc1 | 7.84
43 | O=C(CNC(=O)c1ccc(Cl)cc1)Nc1ccc(S(=O)(=O)Nc2ncccn2)cc1 | 19.6
44 | Cc1ccnc(NC(=O)CN(C)S(=O)(=O)c2cccc3nsnc23)c1 | 4.38
45 | O=C1C=CC(=O)N1Cc1ccccc1 | 33.7
46 | Cc1nc2ccccc2c(=O)n1N(c1ccccc1)c1ccccc1 | 40

Row | SMILES | inhibition [%]
47 | O=C(Nc1cccc(F)c1)C1CCCN1C(=O)OCc1ccccc1 (centres undefined) | -8.2
48 | COc1ccc(-c2cc(C(=O)NC(C)C)no2)cc1 | 2.59
49 | COc1ccc(-c2cc(C(=O)O)no2)cc1 | 9.82
50 | Brc1ccc2nc3c(n2c1)CCCC3 | 40.8
51 | CC(C)(C)S(=O)(=O)c1ccc2nc3c(n2c1)CCCC3 | 12.6
52 | CN(c1ccccc1C(=O)O)S(C)(=O)=O | -5.19
53 | CC1(c2ccccc2Cl)NC(=O)N(CC(=O)N2CCN(S(=O)(=O)c3ccccc3)CC2)C1=O (centres undefined) | -5.46
54 | O=C(CNC(=O)c1ccco1)N/N=C/c1ccccc1[N+](=O)[O-] | -2.46
55 | Cc1ccccc1C(=O)N1CCN(c2ccc(NC(=O)c3ccc([N+](=O)[O-])o3)cc2)CC1 | 78.2
56 | O=C(Nc1nc(-c2cccs2)cs1)c1ccco1 | 25.2
57 | CC(=O)Nc1nc(-c2cccs2)cs1 | 18.4
58 | O=C(Nc1ccc(N2CCN(C(=O)c3cccs3)CC2)cc1)c1ccco1 | -3.51
59 | O=C(Nc1nc2ccccc2s1)c1ccc([N+](=O)[O-])o1 | 64.8
60 | O=C(Nc1ccc(N2CCN(C(=O)c3cccs3)CC2)cc1)c1ccc(Br)o1 | 67.5
61 | O=C(Nc1nc2c(F)cccc2s1)c1ccc([N+](=O)[O-])o1 | 65.5
62 | CC(C)C(=O)N1CCN(c2ccc(NC(=O)c3ccc(Br)o3)cc2)CC1 | 8.34
63 | COc1ccccc1CN(C)C(=O)COC(=O)c1ccc(Cl)nc1 | 73.1
64 | COCCn1nnnc1CN1CCN(C(=O)c2ccco2)CC1 | -9.84
65 | CC(NC(=O)c1cccs1)C(S)c1ccccc1 (centres undefined) | 13.2
66 | CN(CC(=O)Nc1ccccc1Br)C(=O)CCc1ccccc1 | 6.37
67 | COC(=O)c1ccc(N2C(=O)CC(N(C)CCc3ccc(OC)c(OC)c3)C2=O)cc1 (centres undefined) | -11.7
68 | O=C(Nc1ncnc2c1CCC2)C12CC3CC(CC(C3)C1)C2 | -0.8
69 | CC(C)(C)c1ccc(NNC(=O)C2CCC2)cc1 | 23.3

Row | SMILES | inhibition [%]
70 | COc1cc(NC(=O)c2ccc([N+](=O)[O-])o2)ccc1NC(=O)c1cccs1 | 44
71 | O=C(Nc1cccc(NC(=O)c2cccs2)c1)c1ccc(Br)o1 | 40.6
72 | COc1ccc(C(=O)C2CCCN(C(=O)c3cccc(Cl)c3F)C2)cc1OC (centres undefined) | 8.33
73 | Cc1cccnc1NC(=O)c1ccc2c(c1)NC(=O)C(C)S2 (centres undefined) | -14.1
74 | Cc1ccc(SCC(=O)Nc2cc(S(=O)(=O)N3CCCCC3)ccc2C)cc1 | 29.3
75 | O=C(Cn1nc(-c2ccccc2F)ccc1=O)Nc1ccc(S(=O)(=O)N2CCCCCC2)cc1 | 30.3
76 | O=C1CCC/C(=N\NC(=O)COc2ccc(Cl)cc2)C1 | 2.35
77 | O=C(NN=C1CCCC1)c1ccc(Cl)cc1 | -5.56
78 | O=C1OC(/C(=C\Nc2ccccc2)[N+](=O)[O-])c2ccccc21 (centres undefined) | -1.48
79 | O=C1OC(/C(=C\Nc2ccc(F)cc2F)[N+](=O)[O-])c2ccccc21 (centres undefined) | -5.17
80 | CC(C)(C)c1cc(NCCCn2ccnc2)n2ncc(-c3ccc(Cl)cc3)c2n1 | 67.9
81 | CC(C)(C)c1cc(NCCCn2ccnc2)n2ncc(-c3ccccc3)c2n1 | 73.1
82 | CCOC(=O)c1ccc(N2CN(CC)CNC2=S)cc1 | 51.5
83 | OC(CCc1cccc(Cl)c1)c1cccs1 (centres undefined) | 75.1
84 | CCO[C@H]1OC(C(=O)N2CCN(Cc3ccc4c(c3)OCO4)CC2)=C[C@@H](C)[C@@H]1CCCO | -18
85 | COc1ccccc1OCCNC(=O)c1ccc(C)o1 | -13.1
86 | COc1ccccc1CCNC(=O)c1ccoc1C | 3.23
87 | CCOC(=O)c1cc(C(=O)NC(C)c2ccccc2)c(=O)[nH]c1C (centres undefined) | -20.4
88 | CC(C)(C)NC(=O)COC(=O)c1cc(Br)ccc1Cl | 63.1
89 | CC(C)NC(=O)COC(=O)c1cc(Br)ccc1Cl | 75.9
90 | CNC(=O)COC(=O)c1cc(F)c(F)cc1Cl | 19.5
91 | COC(=O)CNC(=O)COC(=O)c1cc(F)c(F)cc1Cl | 42.5
92 | Cc1ccc(C)c(NC(=O)C2CC3CCC2C3)c1 (centres undefined) | 15.3

Row | SMILES | inhibition [%]
93 | CC(C)(C)OC(=O)C[C@@H]1C/C=C\C[C@@H](CC(=O)N(CCO)Cc2ccccc2)C(=O)N[C@H](Cc2c[nH]c3ccccc23)COC1=O | 67
94 | Cc1ccc(SCC(=O)OCC(=O)N2CCN(C(=O)c3ccco3)CC2)c(C)c1 | 15.3
95 | Cc1ccc(/C=C/C(=O)N2CCCC(C(N)=O)C2)o1 (centres undefined) | 4.1
96 | O=C(c1ccc2c(c1)N(Cc1ccccc1F)C(=O)c1ccccc1S2)N1CCOCC1 | 33.2
97 | Cc1ccccc1OCc1n[nH]c(=S)n1-c1ccccc1 | -9.9
98 | O=C(COC(=O)c1ccccc1NCCO)NCC1CCCCC1 | 23.3
99 | CCOc1ccc2nc(NC(=O)c3ccoc3C)sc2c1 | 54.7
100 | CCOc1ccc2nc(NC(=O)Nc3ccccc3)sc2c1 | -2.52
101 | CCOc1ccc2nc(NC(=O)c3ccc(C)o3)sc2c1 | 27.5
102 | CCOc1ccc2nc(NC(=O)c3cccnc3)sc2c1 | 8.67
103 | COc1ccc(/C=C/C(=O)Oc2cccc(/C=N/NC(=O)Cc3ccc(Br)cc3)c2)cc1 | 23.8
104 | CC(NS(=O)(=O)c1ccc2c(c1)CC(C)N2C(=O)C1CC1)c1ccccc1 (centres undefined) | 12.7
105 | CCCc1cc(=O)[nH]c(SCC(=O)Nc2cc(S(=O)(=O)N3CCOCC3)ccc2N(CC)CC)n1 | 18.9
106 | CCCCn1c(N)c(N(CCOC)C(=O)COc2ccc(C(C)=O)cc2)c(=O)[nH]c1=O | -6.71
107 | O=C(N/N=C/c1coc2ccccc2c1=O)c1ccncc1 | 76.8
108 | O=C(N/N=C/c1ccc[nH]1)c1ccc(O)cc1 | 46.7
109 | O=C(N/N=C/c1ccc[nH]1)c1ccc([N+](=O)[O-])cc1 | -12.7
110 | O=C(N/N=C/c1cc2c(cc1Cl)OCO2)c1ccc2c(c1)OCCO2 | -6.98
111 | O=C(N/N=C/c1cc2c(cc1Cl)OCO2)c1cccc(Br)c1 | -12.4
112 | O=C(N/N=C/c1ccc(F)cc1)c1ccncc1 | 53.7
113 | O=C(N/N=C\c1ccc[nH]1)c1cncc(Br)c1 | 4.75
114 | COc1ccc(C(=O)N/N=C\c2coc3ccccc3c2=O)cc1 | 50.1
